Assay outcomes: PubChem, National Center for Advancing Translational Sciences (NCATS)
This is a sample that favours compounds with a hit; in the whole collection about 4% have one here.
TRHR ag: activates the human TRH receptor; activation, % at 2 µM; AID 493084; 360,000 compounds, 0.18% hits; TRHR cells, calcium flux fluo-8, FDSS agonist mode; further: 0% is about no effect
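In this calcium-flux screen, cells bearing human TRHR are dye-loaded with fluo-8, baselined for 10 cycles, then exposed to library compounds; positive kinetic calcium responses during the agonist phase mark hits, with TRH as control.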
Glioma ERSR ind: ER stress response induction in glioma | AID 602332 | Potency, µM, without a hit: at the top dose activation, usual class: activators | 420,000 compounds, 0.02% hits | U87-MG GRP78 promoter luciferase reporter, 16 h; active means well fitted activation curve with a large enough effect; further: potency means the concentration at half of the fitted maximal effect; series mostly up to about 76 µM; % of control where 0% means no effect; nearly all actives have a fitted effect of over 35% in size
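ERSR induction read as luciferase luminescence (Bright-Glo, 10 min at room temperature) in stably transfected human U87-MG glioma cells exposed to compounds for 16 h, using GRP78 as sensor.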
D1 agonist: activates the human D1 dopamine receptor | P21728 | HEK293 T-REx D1 cells, calcium flux, agonist mode | activation, % at 2 µM | 360,000 compounds, 1% hits | AID 504660; further: 0% is about no effect
Target sequence (P21728 whole entry, looked up): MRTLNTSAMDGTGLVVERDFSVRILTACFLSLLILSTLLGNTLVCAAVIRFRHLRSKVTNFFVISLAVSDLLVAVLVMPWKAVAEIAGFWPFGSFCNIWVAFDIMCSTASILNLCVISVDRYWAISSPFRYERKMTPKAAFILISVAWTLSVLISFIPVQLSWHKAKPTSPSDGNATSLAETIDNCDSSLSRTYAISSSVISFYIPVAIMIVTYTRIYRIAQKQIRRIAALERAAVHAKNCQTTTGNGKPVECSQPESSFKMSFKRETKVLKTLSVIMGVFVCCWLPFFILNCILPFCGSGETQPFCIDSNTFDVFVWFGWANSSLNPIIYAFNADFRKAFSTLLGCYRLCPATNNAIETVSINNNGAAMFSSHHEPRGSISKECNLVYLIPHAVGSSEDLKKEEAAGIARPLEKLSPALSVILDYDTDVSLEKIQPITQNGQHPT
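Inducible HEK293 T-REx D1 cells, force-coupled to calcium signalling, were plated at 4000 cells/well with tetracycline and held overnight at 30 C. After no-wash calcium dye loading, compound-evoked calcium rise over 180 s flagged agonists.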
TRHR enhancer: allosterically enhances the human TRH receptor; TRHR cells, fluo-8 calcium fluorescence, EC20 TRH enhancement; 360,000 compounds, 0.66% hits; enhancement, % at 2 µM; P34981; in the data active means enhancement above about 30%; further: 0% is about no effect
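Enhancer read-out: after compound pinning and an initial kinetic agonist-mode read, an EC20 of TRH (10 nM final) was injected and fluo-8 calcium signal (Ex 480/Em 530) followed at 1 s/cycle for 100 cycles in TRHR-expressing cells.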
D1 potentiator: human D1 dopamine receptor positive modulation; P21728; HEK293 TREx D1 cells, calcium flux, dopamine EC20 potentiation; potentiation, % at 10 µM; 360,000 compounds, 0.036% hits; AID 504651; in the data active means potentiation above about 30%; further: 0% is about no effect
D1 antagonist: human D1 dopamine receptor antagonism | P21728 | HEK293 TREx D1 cells, calcium flux, dopamine EC80; stronger effect = lower value | activity change, negative = inhibition, % at 10 µM | 360,000 compounds, 3.2% hits | AID 504652; in the data active means activity change below about -30%; further: on the % scale 0 is the no-effect control and ±100 the full control effect
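HEK293 T-REx cells expressing inducible, force-coupled D1 receptor; no-wash Ca dye, 30–90 min RT. Cmpd → 180 s read at 1 Hz → EC80 DA → 180 s read.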
The depositor's hits bear a star; ? = inconclusive; . = no result given. Unless noted, no stated cut-off is given here; in the data, active means activation above about 30%; inactive means the rest.

SMILES | TRHR ag | Glioma ERSR ind | D1 agonist | TRHR enhancer | D1 potentiator | D1 antagonist
CN(C(=O)c1cnccn1)c1c(N)n(Cc2ccccc2)c(=O)[nH]c1=O | 0 | -3% | 0 | -2 | 3 | 1
COc1cc(OC)c(CNC2CCCCCC2)cc1Br | 0 | -1% | 62* | 27 | -12 | -11
NS(=O)(=O)c1ccc(CCNC(=O)CNCCc2ccc(C(F)(F)F)cc2)cc1 | 1 | -4% | 0 | 2 | 0 | 7
CCN(CC)CCn1c(SCC(=O)Nc2ccc3c(c2)CCC3)nc2ccccc2c1=O | 0 | -4% | 2 | -4 | -4 | -32*
CS(=O)(=O)N(Cc1ccccc1)c1ccc(C(=O)Nc2cccnc2)cc1 | 0 | -5% | 5 | -4 | -7 | -2
Cn1c(CCN2CCN(c3ccccn3)CC2)nc2cc(NS(=O)(=O)c3ccccc3)ccc21 | 0 | -6% | 7 | -2 | -13 | -32*
COc1ccc(OC)c(Nc2cc(C(=O)NCc3ccccc3)c3ccccc3n2)c1 | -1 | -3% | 0 | 7 | 2 | -80*
O=c1[nH]c2cccnc2n1Cc1ccco1 | -1 | -3% | -2 | 1 | -5 | -43*
O=C(c1cc2cc(F)ccc2[nH]1)N1CCC(Cc2ccccc2)CC1 | -1 | 1% | 2 | 1 | 1 | 5
CC(Nc1nc(N2CCNCC2)nc2ccccc12)c1ccccc1 (configuration not stated) | 0 | -9% | 3 | -6 | -11 | -54*
Cc1ccc(-c2noc(C3CCCN(C(=O)c4cccc(F)c4)C3)n2)cc1 (configuration not stated) | 1 | 9% | 11 | -3 | 1 | -31*
COc1cccc(CN2CCCC(c3nc(-c4ccncc4)ncc3-c3ccccc3)C2)c1O (configuration not stated) | . | -1% | . | . | . | .
CCCOc1ccc(/C=C2\SC(N)=NC2=O)cc1OC | 0 | -3% | 0 | -20 | -14 | -42*
O=S(=O)(c1ccccc1)N1CCSC1c1ccco1 (configuration not stated) | 0 | -5% | 2 | 34* | -5 | -44*
O=C(CNC(=O)c1ccccc1)NCCc1ccc(O)c(O)c1 | 0 | . | 4 | -2 | -5 | -39*
COc1ccc(S(=O)(=O)Oc2ccc3c(c2)O/C(=C\c2cccnc2)C3=O)cc1 | 0 | -4% | 2 | -2 | -4 | -24
Cn1ccnc1SCC(=O)Nc1cccc(S(=O)(=O)N2CCCCCC2)c1 | 0 | -4% | 31* | 10 | -2 | 2
COc1ccc2c(c1OC)C(=O)OC2 | 0 | 0% | 5 | -8 | -5 | 3
CCC(=O)c1ccc(OCC(O)CNCc2ccc(F)cc2)cc1 (configuration not stated) | 1 | -1% | 10 | 2 | -1 | -5
CC(C)c1cnc2c(c1SCC(=O)NCc1ccccc1)c(=O)n(C)c(=O)n2C | 0 | -1% | 0 | -2 | 2 | 3
COc1cccc(C(C(=O)NCc2ccco2)N(Cc2ccco2)C(=O)Cn2nnc3ccccc32)c1 (configuration not stated) | -1 | -3% | 6 | 13 | -1 | -33*
COc1ccc([N+](=O)[O-])cc1/C=N/NC(=O)CNC(=O)c1cccc(F)c1 | -2 | -2% | -1 | 3 | 2 | -11
N#Cc1ccc(NC(=O)Nc2ccc(Oc3ccc(NC(=O)Nc4ccc(C#N)cc4)cc3)cc2)cc1 | 0 | -15% | 16 | 37* | -4 | 11
N#Cc1ccccc1S(=O)(=O)N1CCN(C(=O)Cc2coc3cc(O)ccc23)CC1 | 0 | -5% | 1 | -1 | -7 | -43*
CCc1nnc(N2C(=O)c3ccccc3C2(O)c2ccccc2)s1 (configuration not stated) | 0 | -2% | 2 | 0 | 0 | -12
SMILES | TRHR ag | Glioma ERSR ind | D1 agonist | TRHR enhancer | D1 potentiator | D1 antagonist
C/C(=N\NC(=O)c1nnn(-c2nonc2N)c1-c1ccc2c(c1)OCO2)c1ccccc1 | 1 | -5% | 34* | 7 | -2 | 10
CCN1CCc2c(sc(NC(=O)c3ccc(C(=O)c4ccccc4)cc3)c2C(N)=O)C1 | -1 | -8% | 16 | 3 | -2 | -14
O=c1[nH]c(-c2ccccn2)nc2sc(-c3ccccc3)cc12 | 1 | ? | 7 | 1 | 3 | -31*
COc1cc(/C=N/NC(=O)CC2(C)OCCCO2)ccc1OCc1ccc(Cl)cc1Cl | 1 | 3% | 10 | 1 | -2 | 0
Cc1cccc(NC(=O)C2CCN(S(=O)(=O)c3cccc4nsnc34)CC2)c1 | -1 | -4% | -1 | -10 | -1 | -25
Cc1c(C)n(Cc2ccccc2)c2ccc(C(=O)NCCN3CCOCC3)cc12 | 0 | 2% | 5 | -2 | -14 | 18
COc1ccccc1CNc1nc(-c2cc(C)n(C)c2C)cs1 | 1 | -7% | 4 | -6 | 1 | -46*
Fc1ccc(C2CC(c3ccc(F)cc3)n3ncnc3N2)cc1 (configuration not stated) | 1 | -2% | 2 | 12 | 2 | 1
COc1ccc(-c2cc(C(=O)N3CCN(c4ccccc4)CC3)c3ccccc3n2)cc1 | 0 | 1% | 3 | -15 | -6 | -37*
COc1cccc(NC(=O)Nc2cc(-c3cn4cccnc4n3)ccc2OC)c1 | 0 | 0% | 0 | 34* | -2 | 5
COc1ccccc1N1CCN(CC(O)COCCOc2ccc(Br)cc2)CC1 (configuration not stated) | 0 | -7% | 16 | -10 | -18 | -63*
COc1cc(/C=N/N2CCOCC2)ccc1OC(=O)c1ccco1 | 0 | -1% | 8 | 3 | -3 | -14
COc1ccc(C(=O)Nc2ccc3c(c2)C(=O)c2ccccc2C3=O)cc1OC | 0 | 9% | 1 | -4 | -1 | -9
Cc1cc(OCC(=O)N2CCOCC2)ccc1NC(=O)C1CCCCC1 | 0 | -1% | 3 | 5 | 3 | -6
